Data: PubChem BioAssay (NCATS)
Results filed as inconclusive are left out. Entries that show only a call come without a potency. Calls of active or inactive are those of the source. Calls come from the whole dose curve; as a rule, active = well fitted inhibition curve with a large enough effect; inconclusive = small, poorly fitted or top-dose-only effect; inactive = flat fitted curve, though single readings scatter.

Experiments:
Test in all cases: qHTS profiling for inhibitors of Plasmodium falciparum proliferation (AID 504749); note: nearly all actives have a fitted effect of over 60% in size
Details in all cases: P. falciparum in erythrocytes, SYBR Green DNA, 72 h; series mostly up to 28.7 µM
P93_24 = test system: P93_24
Outline: (§1)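 P. falciparum-infected erythrocytes (0.3% parasitemia, 2.5% hematocrit final) were exposed to compounds for 72 h at 37 C in 5% CO2, then lysed with SYBR Green buffer overnight at room temperature; parasite DNA fluorescence was normalized to artemisinin and DMSO controls.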

P94_40 = test system: P94_40
Outline: as §1

PAD = test system: PAD
Outline: as §1

PC15 = test system: PC15
Outline: as §1

PC26 = test system: PC26
Outline: as §1

PC49 = test system: PC49
Outline: as §1

SC27B = test system: SC27B
Outline: as §1

TAB109 = test system: TAB109
Outline: as §1

TAB113 = test system: TAB113
Outline: as §1

TAB165 = test system: TAB165
Outline: as §1
Potency is the fitted concentration of half-maximal effect.

SMILES | Potency (P93_24) | Potency (P94_40) | Potency (PAD) | Potency (PC15) | Potency (PC26) | Potency (PC49) | Potency (SC27B) | Potency (TAB109) | Potency (TAB113) | Potency (TAB165)
FC1(F)C(F)(F)C(F)(F)C2(F)C(F)(F)C(F)(F)C(F)(F)C(F)(F)C2(F)C1(F)F (centres undefined) | inactive | inactive | inactive | inactive | inactive | inactive | inactive | inactive | inactive | inactive
CC(=O)Oc1ccc(C)cc1 | inactive | inactive | inactive | inactive | inactive | inactive | inactive | inactive | inactive | inactive
O=C(O)C1(C(=O)O)CCC1.[NH2-].[NH2-].[Pt+2] | inactive | inactive | inactive | inactive | inactive | inactive | inactive | inactive | inactive | inactive
O=C(O)CCC(=O)Nc1ccc(S(=O)(=O)Nc2nccs2)cc1 | inactive | inactive | inactive | inactive | inactive | inactive | inactive | inactive | inactive | inactive
CC(=O)Nc1ccc(OC(=O)c2ccccc2OC(C)=O)cc1 | inactive | inactive | inactive | inactive | inactive | inactive | inactive | inactive | inactive | inactive
COc1cc(C(=S)N2CCOCC2)ccc1O | inactive | inactive | inactive | inactive | inactive | inactive | inactive | inactive | – | inactive
Cc1cccc(C)c1NC(=O)CN1CCCC1 | inactive | inactive | inactive | inactive | inactive | inactive | inactive | inactive | – | inactive
CCCCCCCCCCCCSCCOCCO | inactive | inactive | inactive | inactive | inactive | inactive | inactive | inactive | inactive | inactive
CCCc1ncc(C[n+]2ccccc2C)c(N)n1 | inactive | inactive | inactive | inactive | inactive | inactive | inactive | inactive | inactive | inactive
NC(=S)N/N=C/c1cccnc1 | inactive | inactive | inactive | inactive | inactive | inactive | inactive | inactive | inactive | inactive
COc1cc(C(=O)N2CCCCCCC2)cc(OC)c1OC | inactive | inactive | inactive | inactive | inactive | inactive | inactive | inactive | inactive | inactive
CCc1oc2ccccc2c1C(=O)c1cc(Br)c(O)c(Br)c1 | inactive | inactive | inactive | inactive | inactive | inactive | inactive | inactive | inactive | inactive
c1ccc(-c2nc[nH]c2-c2ccccc2)cc1 | inactive | inactive | inactive | inactive | inactive | inactive | inactive | inactive | inactive | inactive
CCCCCCCCNC(C)C(O)c1ccc(SC(C)C)cc1 (centres undefined) | 891 nM (active) | 447 nM (active) | 398 nM (active) | 355 nM (active) | 849 nM (active) | 794 nM (active) | 1120 nM (active) | 1000 nM (active) | 355 nM (active) | 794 nM (active)
Cc1ccccc1OCC(O)CO (centres undefined) | inactive | inactive | inactive | inactive | inactive | inactive | inactive | inactive | inactive | inactive
CCCCNC(=O)NS(=O)(=O)c1ccc(N)cc1 | inactive | inactive | inactive | inactive | inactive | inactive | inactive | inactive | inactive | inactive
Cc1cc(NS(=O)(=O)c2ccc(N)cc2)nc(C)n1 | inactive | inactive | inactive | inactive | inactive | inactive | inactive | inactive | inactive | inactive
C/C=C/C=N/NC(=O)c1ccncc1 | inactive | inactive | inactive | inactive | inactive | inactive | inactive | inactive | inactive | inactive
CCNC(=O)/C=C/c1cccc(Br)c1 | inactive | inactive | inactive | inactive | inactive | inactive | inactive | – | inactive | –
COc1ccccc1N1CCN(CCCCNC(=O)c2ccc(-c3ccc(C(C)=O)cc3)cc2)CC1 | inactive | inactive | inactive | inactive | inactive | inactive | inactive | inactive | inactive | inactive
Cc1cccc(C)c1NC(=O)CN1CCCCCC1 | inactive | inactive | inactive | inactive | inactive | inactive | inactive | inactive | inactive | inactive
CC(C)Cn1cnc2c1c(=O)n(C)c(=O)n2C | inactive | inactive | inactive | inactive | inactive | inactive | inactive | inactive | inactive | inactive
CCN(CC)CCNC(=O)c1cc(Br)c(N)cc1OC | inactive | inactive | inactive | inactive | inactive | inactive | inactive | inactive | inactive | inactive
CCCCCCCCCCCCCC(=O)OC(C)C | inactive | inactive | inactive | inactive | inactive | inactive | inactive | inactive | inactive | inactive
C#C[C@]1(O)CC[C@H]2[C@@H]3CCC4=CC(=O)CC[C@@H]4[C@H]3CC[C@@]21CC | inactive | inactive | inactive | inactive | inactive | inactive | inactive | inactive | inactive | inactive
Cc1c[nH]c2ccccc12 | inactive | inactive | inactive | inactive | inactive | inactive | inactive | inactive | inactive | inactive
O=c1[nH]c(=O)n([C@H]2C[C@H](O)[C@@H](CO)O2)cc1F | inactive | inactive | inactive | inactive | inactive | inactive | inactive | inactive | inactive | inactive
CCCCC(CC)COC(=O)c1ccc(N(C)C)cc1 (centres undefined) | inactive | inactive | inactive | inactive | inactive | inactive | inactive | inactive | inactive | inactive
COc1ccc(CN(CCN(C)C)c2ncccn2)cc1 | 7940 nM (active) | inactive | inactive | inactive | inactive | inactive | inactive | inactive | inactive | inactive
COc1cc(N)c(Cl)cc1C(=O)NC1CCN(Cc2ccccc2)CC1 | inactive | inactive | inactive | inactive | – | inactive | inactive | inactive | inactive | –
